In PubChem BioAssay AID504753 (Sanford-Burnham Center for Chemical Genomics, 2011):
Among all 2,400 compounds or so, about 820 (34%) were called active.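 The calls were made as follows: active = inhibition of at least 50% at 20 µM in any single replicate; inactive = the rest.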 A selection follows.

System: glucose-6-phosphate dehydrogenase-6-phosphogluconolactonase (PfGluPho), Plasmodium falciparum 3D7
Assay: PfG6PD inhibitors, hit retest, confirmation, biochemical, fluorescence intensity, single concentration (AID 504753);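 also: 0% = DMSO with substrate and 100% = DMSO lacking glucose-6-phosphate substrate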
Conditions: recombinant PfGluPho, NADPH-diaphorase-resazurin fluorescence; at 20 µM; stronger effect = higher value

Row | SMILES | inhibition
1 | COC(=O)N(c1ccc(OC)cc1)P1(=S)OCCC(C)O1 (stereo not given) | 34.3% (inactive)
2 | O=C(CSC1c2ccccc2-c2ccccc21)N/N=C/c1ccccc1 | 35.3% (inactive)
3 | O=C1NC(=O)N(c2ccccc2)C(=O)/C1=C/c1ccc([N+](=O)[O-])s1 | 64.4% (active)
4 | Cc1cc(C)c2c(c1)NP(=S)(c1ccccc1)N2 (stereo not given) | -21% (inactive)
5 | COc1cccc(-c2nc3ccc(N4CCN(C)CC4)cc3[nH]2)c1 | 13.5% (inactive)
